These results are taken from PubChem BioAssay AID1117283 (Broad Institute, 2014).

Structures are written as SMILES. Entries with a potency or affinity are not part of this list. Active and inactive are the calls of the source.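 Rule for the calls: active = fluorescent signal decreased by at least 40%; inconclusive = no clear call, values can overlap the other calls; inactive = the rest, including activity opposite to the expected direction.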

This test is described as follows: fibronectin fibrillogenesis inhibitors in fibroblasts, dose response, AH1F cells, Alexa488-fibronectin fluorescence, cherry-pick, set 2 (AID 1117283).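 Note: AH1F fibroblasts given Alexa488-labelled fibronectin at 24 nM final.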 The conditions noted are these: Alexa488-fibronectin deposition fluorescence, overnight; series mostly up to 35 µM.
Turning to `C[C@H]1CN([C@@H](C)CO)C(=O)c2cccc(NC(=O)Nc3ccc(C(F)(F)F)cc3)c2O[C@H]1CN(C)C(=O)Nc1cccc2ccccc12`, the call was inactive.

For `COCC(=O)Nc1ccc2c(c1)C(=O)N(C)[C@@H]1CC[C@H](CC(=O)NCc3ccccc3Cl)O[C@@H]1CO2`, the call was inactive. In the case of `COc1ccc(-c2csc(CCn3nc(C)cc3C)n2)cc1OC` it was “inactive”; in that of `CCOC(=O)C1=C(C)Nc2nc3ccccc3n2C1c1ccncc1` (configuration not stated), “inactive”. In the case of `CN(C)C(=O)c1ccc(-c2ccc3c(c2)[C@@H]2[C@@H](CCN2C(=O)c2ccc(F)cc2)[C@@H](CO)N3C)cc1` it was “inactive”; in that of `C[C@H](CO)N1C[C@H](C)[C@H](CN(C)C(=O)c2cccc(F)c2)Oc2ncc(-c3ccccc3)cc2C1=O`, “inactive”. In the case of `CO[C@@H]1CN(C)C(=O)c2ccc(NC(=O)Nc3ccc(Cl)c(Cl)c3)cc2OC[C@@H](C)NC[C@@H]1C` it was “inactive”; in that of `CO[C@H]1CN(C)C(=O)c2cc(NC(=O)Nc3cc(Cl)cc(Cl)c3)ccc2OC[C@@H](C)NC[C@@H]1C`, “inactive”; in that of `Cc1ccc(CS(=O)Cc2ccc(C(=O)NC3CCCC(C)C3C)o2)cc1` (configuration not stated), “inactive”. In the case of `COc1ccc(C)cc1N(CC(=O)Nc1cccc(N(C)S(C)(=O)=O)c1)S(C)(=O)=O`, the call was inactive. In the case of `CN(C)C(=O)c1ccc(-c2ccc3c(c2)[C@@H]2[C@@H](CCN2C(=O)c2ccc(F)cc2)[C@H](CO)N3C)cc1` it was “inactive”; in that of `CO[C@@H]1CN(C)C(=O)c2cc(NC(=O)Nc3ccc(Cl)c(Cl)c3)ccc2OC[C@@H](C)NC[C@@H]1C`, “inactive”; in that of `C[C@@H]1CN([C@H](C)CO)C(=O)c2cc(-c3ccccc3)cnc2O[C@@H]1CN(C)Cc1ccccc1`, “inactive”. In the case of `CO[C@@H]1CN(C)C(=O)c2cc(NC(=O)Nc3cc(Cl)cc(Cl)c3)ccc2OC[C@@H](C)NC[C@@H]1C` it was “inactive”; in that of `COc1ccccc1CNc1nc(NCc2cnc(C)cn2)c2sccc2n1`, “inactive”; in that of `COc1cccc(-c2ccc3c(c2)[C@H]2[C@H](CCN2S(=O)(=O)c2cccc(OC)c2)[C@H](CO)N3)c1`, “inactive”. In the case of `Cc1ccc(S(=O)(=O)N2CC[C@@H]3[C@@H](CO)Nc4ccc(-c5cccc(C(=O)N(C)C)c5)cc4[C@@H]32)cc1` it was “inactive”; in that of `CC(C)C(=O)Nc1ccc2c(c1)C(=O)N(C)[C@@H]1CC[C@H](CC(=O)O)O[C@@H]1CO2`, “inactive”. For the molecule `CO[C@H]1CN(C)C(=O)c2cc(NC(=O)Nc3cc(Cl)cc(Cl)c3)ccc2OC[C@@H](C)NC[C@H]1C`, the call was inactive. In the case of `OC(CNC1CCCc2ccccc21)COc1c(Cl)cccc1Cl` (configuration not stated) it was “inactive”. On to `O=C(Nc1ccccc1F)N1C[C@H]2[C@@H](c3ccccc31)[C@H](CO)N2C(=O)C1CC1`, for which the molecule was called inactive.

Take `N#Cc1ccc(-c2ccc3c(c2)[C@H]2[C@H](CCN2S(=O)(=O)c2cccc(F)c2)[C@@H](CO)N3)cc1`: the molecule was called inactive. In the case of `C[C@H]1CN([C@@H](C)CO)C(=O)c2cc(-c3ccccc3)cnc2O[C@@H]1CN(C)C(=O)c1cccc(F)c1` it was “inactive”; in that of `COc1ccc(Cl)cc1NC(=O)CSc1nc(Nc2ccccc2)nc(N2CCOCC2)n1`, “inactive”; in that of `COCC(=O)Nc1ccc2c(c1)C(=O)N(C)[C@@H]1CC[C@@H](CC(=O)NCc3ccccc3Cl)O[C@H]1CO2`, “inactive”. With `O=C(Nc1ccccc1F)N1C[C@@H]2[C@H](c3ccccc31)[C@H](CO)N2C(=O)C1CC1`, the molecule was classed as inactive. In the case of `Cc1cccc(NC(=O)c2ccc(S(=O)(=O)N3CCCCC3)cc2)n1` it was “inactive”.

On to `CC1(C)Cc2c(C#N)c(SCC(=O)c3ccccc3)nc(N3CCOCC3)c2CS1`, for which the result was inactive.

For the molecule `N#C[C@@H]1[C@H](c2ccccc2C2=CCCCC2)[C@H](CO)N1S(=O)(=O)c1ccccc1`, the molecule was classed as inactive. In the case of `CO[C@@H]1CN(C)C(=O)c2cc(NC(=O)Nc3ccc(Cl)c(Cl)c3)ccc2OC[C@H](C)NC[C@@H]1C` it was “inactive”. In the case of `CC(C)(C)[S@@](=O)N1Cc2cc(C(=O)NCc3ccccc3F)nc(-c3cccc(-c4ccncc4)c3)c2[C@H]1CCO` it was “inactive”; in that of `CO[C@@H]1CN(C)C(=O)c2ccc(NC(=O)c3ccc(-c4ccccc4)cc3)cc2OC[C@@H](C)NC[C@@H]1C`, “inactive”; in that of `O=C(CCC(=O)c1cccs1)NCc1cccnc1`, “inactive”. For the molecule `Cc1ccc([N+](=O)[O-])cc1NC(=O)CN(C(=O)c1ccccc1Cl)C1CCCCC1`, the molecule was called inactive. In the case of `O=C(CC1Nc2ccccc2NC1=O)Nc1ccc2c(c1)OCO2` (configuration not stated) it was “inactive”. In the case of `C[C@H](CO)N1C[C@H](C)[C@H](CN(C)Cc2ccc(-c3ccccc3)cc2)Oc2ccc(NC(=O)C3CCCCC3)cc2C1=O` it was “inactive”. In the case of `C[C@H](O)C#Cc1ccc2c(c1)O[C@@H](CN(C)C)[C@H](C)CN([C@H](C)CO)S2(=O)=O` it was “inactive”.
